# The full list was thinned out, with hits kept by preference.
# LmPK inh: blocks Leishmania mexicana pyruvate kinase activity; Q27686; purified LmPK, Kinase-Glo ATP luminescence, 1 h; Potency, µM (doses to about 57.5 µM), for the others: at the highest dose activity change, negative = inhibition, most hits filed as inhibitors; hit rate 0.37% among 290,000; AID 1721; further: potency means the concentration at half of the fitted maximal effect; on the % scale 0 is the no-effect control and ±100 the full control effect
# Target sequence (Q27686 whole entry, looked up): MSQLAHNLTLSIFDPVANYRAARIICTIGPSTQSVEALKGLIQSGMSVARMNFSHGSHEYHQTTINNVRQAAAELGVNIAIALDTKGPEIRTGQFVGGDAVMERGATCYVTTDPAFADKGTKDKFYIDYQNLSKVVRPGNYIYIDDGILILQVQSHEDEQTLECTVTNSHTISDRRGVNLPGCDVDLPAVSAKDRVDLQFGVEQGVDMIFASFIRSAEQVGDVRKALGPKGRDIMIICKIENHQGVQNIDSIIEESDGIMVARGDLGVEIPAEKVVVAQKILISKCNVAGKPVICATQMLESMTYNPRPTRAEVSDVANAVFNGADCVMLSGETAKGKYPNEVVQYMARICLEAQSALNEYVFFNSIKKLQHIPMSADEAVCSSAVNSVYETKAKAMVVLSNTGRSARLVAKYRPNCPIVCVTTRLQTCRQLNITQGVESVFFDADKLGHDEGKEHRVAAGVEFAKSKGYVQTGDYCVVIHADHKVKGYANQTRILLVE
#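 Screened at intermediate enzyme activity to detect both inhibitors and activators: LmPK at 0.1 nM, with a 0.5 nM enzyme column as activation reference. PEP 0.5 mM, ADP 0.1 mM; ATP detected by luminescence after 1 h.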
# Tb PYK inh: inhibitors of Trypanosoma brucei pyruvate kinase | TbPYK enzyme, Kinase-Glo Plus ATP luminescence, 45 min | Potency, µM (titrated, usually from 76.8 µM), for inactives: at the highest dose activity, negative = inhibition, most hits filed as inhibitors | Q57TT1 | hit rate 0.12% among 410,000; further: potency means the concentration at half of the fitted maximal effect; on the % scale 0 is the no-effect control and ±100 the full control effect; nearly all actives have a fitted effect of over 50% in size
#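 Activity of T. brucei pyruvate kinase was followed by Kinase-Glo Plus luminescence after the enzyme reacted 45 min at room temperature with 130 uM ADP (final) and substrate. Test compounds were added before ADP at multiple concentrations.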
# Cycloheximide cs: affects cycloheximide protein synthesis inhibition readout, counter-screen | cell reporter, cycloheximide protein synthesis inhibition counterscreen | max response, % | hit rate 12% among 300,000 | AID 2314; in the data active means max response mostly above about 13%, no sharp cut-off; inactive means mostly below about 14%; further: read at 38.3 µM for the half of the compounds with a filed dose; 0% is about no effect
# Sm TGR block: S. mansoni TGR enzyme inhibition; purified TGR, DTNB reduction, TNB absorbance 405 nm; hit rate 3% among 360,000; Q962Y6; Potency, µM (series often up to 114 µM), without a hit: top-dose activity change, negative = inhibition, hits mostly inhibitors; AID 485364; further: potency means the concentration at half of the fitted maximal effect; on the % scale 0 is the no-effect control and ±100 the full control effect; nearly all actives have a fitted effect of over 60% in size
#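 TGR 20 nM + NADPH 100 uM (dispensed conc.), cpd preinc 15 min RT; start with NADPH (500 uM addition) then DTNB (15 mM addition). Kinetic TNB absorbance, 405 nm filter. Four-parameter Hill fit across titration.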
# Giardia FBPA inh: Giardia lamblia aldolase inhibition. Potency, µM (series often up to 59.6 µM), for inactives: top-dose activity, negative = inhibition, most hits filed as inhibitors. purified Giardia FBPA. hit rate 0.71% among 290,000; further: potency means the concentration at half of the fitted maximal effect; on the % scale 0 is the no-effect control and ±100 the full control effect; nearly all actives have a fitted effect of over 55% in size
#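 Giardia FBPA (40 nM reagent) was preincubated 10 min at RT with compound (up to 57.5 uM final), then substrate plus GAPDH/TPI/NAD/arsenate coupling system with diaphorase/resazurin was added; resorufin fluorescence (525/598 nm) was read after 20 min.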
# Shiga toxin inh: Shiga toxin inhibition | Vero cells, Shiga toxin protein synthesis inhibition reporter | inhibition, % at 38.7 µM | hit rate 9.2% among 290,000; in the data active means inhibition mostly above about 28%, no sharp cut-off; inactive means mostly below about 43%; further: 0% is about no effect
# An asterisk follows results filed as active; ? = inconclusive; nt = no result given; + = active, no number; [ ] = another dose, or the depositor's remark. Unless noted, the call rests on the fitted dose curve; in most records, active means well fitted curve in the direction sought with a large enough effect; inconclusive means small, poorly fitted or top-dose-only effect, or another doubt; inactive means no such curve, though single readings can be large; an effect the other way counts as inactive or inconclusive.
SMILES,LmPK inh,Tb PYK inh,Cycloheximide cs,Sm TGR block,Giardia FBPA inh,Shiga toxin inh
Nc1cccc(-c2ccc(CO)o2)c1,-2.4%,-6.0%,30.7*,4.5%,0.3%,67.8*
OC(CN1CCCCC1)c1cc(-c2ccccc2)on1 (stereo not drawn),nt,-5.3%,nt,nt,nt,nt
CCc1ccc(NC(=O)c2cnc3scc(C)n3c2=O)cc1,-0.5%,-5.8%,34.0*,-1.3%,0.6%,11.0*
COc1ccc(CNC(=O)CCCn2nc(C)c3c(C)n(-c4ccc(C)cc4)nc3c2=O)cc1,4.1%,5.7%,-3.1,-1.3%,14.7%,26.1
CC1CCCN(Cc2ccc(OCc3ccccc3)cc2)C1 (stereo not drawn),7.2%,0.9%,21.7*,0.0%,-19.9%,77.2
O=C(CCNS(=O)(=O)/C=C/c1ccccc1)NCCc1c[nH]c2ccccc12,-4.3%,2.1%,-1.6,-2.3%,5.9%,11.7
N#CC1=C(N)N(c2cccc(Cl)c2)C2=C(C(=O)CCC2)C1c1cc(CN2CCOCC2)cs1 (stereo not drawn),nt,-6.5%,nt,2.1%,nt,nt
Cc1noc(C)c1C(=O)Nc1ccc(F)cc1,4.5%,-4.1%,1.7,-4.3%,2.5%,-11.8
O=C1C=C(Nc2ccccc2)c2ccccc2C1=O,-11.5%,-8.8%,8.8,-13.9%,?,14.8
CCOC(=O)C1(Cc2ccc(OC)cc2)CCN(C(=O)c2cc(C)nn2C)CC1,-9.3%,-3.5%,13.9*,-10.8%,nt,18.6
COc1ccccc1N1CCN(c2csc3ccc(Cl)cc3c2=O)CC1,nt,1.1%,nt,-25.7%,nt,nt
O=C(Nc1nc2ccccc2s1)C1=NN(c2ccccc2)C(=O)CC1,-4.0%,-5.6%,20.2*,0.6%,-7.1%,+
O=C(CCN1C(=O)C2CCCCC2C1=O)Nc1nc(-c2ccccc2)cs1 (stereo not drawn),4.5%,-1.2%,17.1*,18.9%,-3.2%,59.2
CO[C@H]1COC(=O)C/C=C\[C@@H](C)[C@H](OC)COC(=O)[C@H]2CCCN2C(=O)C/C=C\[C@@H]1C,nt,nt,nt,nt,-0.2%[12.9 µM],nt
O=C(Nc1ccc2oc(-c3ccccc3F)nc2c1)c1ccc2c(c1)OCCO2,0.7%,-8.8%,27.8*,4.6%,-8.9%,71.9*
Cc1ccc(NS(=O)(=O)c2cc(C(=O)NCc3ccccn3)ccc2Cl)cc1C,1.5%,6.0%,3.4,5.2%,nt,-15.5
N=C(N)c1ccc(OCCCOc2ccc(C(=N)N)cc2)cc1,nt,-4.2%,nt,nt,nt,nt
COCCn1c(C)cc(/C=C2/NC(=O)N(c3cccc(Cl)c3)C2=O)c1C,-0.5%,0.9%,38.3*,-24.9%,-1.7%,63.6*
NC(=O)c1ccc(NCc2ccco2)c([N+](=O)[O-])c1,1.1%,-3.1%,17.0*,20.7%,2.9%,15.1
COc1cc(CN2CCN(S(=O)(=O)c3ccc(NC(C)=O)cc3)CC2)cc(OC)c1OC,nt,-20.1%,nt,1.7%,nt,nt
Cc1ccc(Cc2c(C)nc3nc(SCC(=O)NC(C)c4ccccc4)nn3c2C)cc1 (stereo not drawn),nt,7.1%,nt,-2.1%,nt,nt
O=C(O)Cc1sc(NC2CCCCC2)nc1-c1ccc(Cl)cc1,-2.3%,-17.5%,53.8*,?,7.0%,41.8*
COC(=O)c1sc(NC(=O)c2ccncc2)nc1C,-22.9%,-7.3%,5.2,11.2%,-6.7%,8.9
Cc1ccc(NC(=S)NC2CCCC2)cc1C,3.3%,-6.0%,48.8*,5.4%,-2.6%,+
CSc1ccc(/C=N/NC(=O)c2cccc(O)c2)cc1,8.91µM*,-11.2%,27.0*,-9.0%,-1.7%,76.0
SMILES,LmPK inh,Tb PYK inh,Cycloheximide cs,Sm TGR block,Giardia FBPA inh,Shiga toxin inh
Cc1cc(Cl)ccc1OCC(=O)N(Cc1ccco1)c1c(N)n(Cc2ccccc2)c(=O)[nH]c1=O,nt,0.0%,nt,nt,nt,nt
COc1ccc(-c2cnc3ncnn3c2N)cc1,3.3%,-19.9%,-4.9,nt,4.5%,7.1
CCOc1ccc(N(CC(=O)NCc2ccco2)S(=O)(=O)c2ccc(OC)c(OC)c2)cc1,7.2%,-1.8%,3.6,31.6µM*,3.3%,14.0
Cc1cc(NC(=O)c2ccc3c(c2)OCCO3)cc(-c2nc3ccccc3o2)c1O,nt,1.0%,nt,4.1%,nt,nt
COCCCNC(=O)CSc1nc2cc3c(cc2c(=O)n1CCCCCC(=O)NCc1ccc2c(c1)OCO2)OCO3,nt,-7.0%,nt,7.3%,nt,nt
N/C(=N\OC(=O)CCCCCN1C(=O)c2ccccc2C1=O)c1ccccc1,5.3%,2.0%,36.5*,-3.3%,-1.9%,70.7*
COc1cc(NS(=O)(=O)c2cc3c(cc2C)N(C)CCO3)cc(OC)c1OC,nt,-3.9%,nt,6.1%,nt,nt
CSCC[C@H](N)C(=O)N[C@@H](CCC(=O)O)C(=O)N[C@H](C(=O)NCC(=O)N[C@@H](Cc1c[nH]c2ccccc12)C(=O)N[C@@H](Cc1ccc(O)cc1)C(=O)N[C@@H](CCCNC(=N)N)C(=O)N[C@@H](CO)C(=O)N1CCC[C@H]1C(=O)N[C@@H](Cc1ccccc1)C(=O)N[C@@H](CO)C(=O)N[C@@H](CCCNC(=N)N)C(=O)N[C@H](C(=O)N[C@H](C(=O)N[C@@H](Cc1cnc[nH]1)C(=O)N[C@@H](CC(C)C)C(=O)N[C@@H](Cc1ccc(O)cc1)C(=O)N[C@@H](CCCNC(=N)N)C(=O)N[C@@H](CC(N)=O)C(=O)NCC(=O)N[C@@H](CCCCN)C(=O)O)C(C)C)C(C)C)C(C)C,nt,nt,-4.0,nt,7.8%,-4.4
Cc1ccccc1COc1ccc(/C=N/NC(=O)c2nnn(-c3nonc3N)c2CN2CCC(C)CC2)cc1,3.6%,-3.1%,20.9*,2.4%,-27.2%,24.5
N#CCC(=N)N1CCN(c2ccccc2)CC1,-1.5%,1.2%,13.0,14.7%,-1.4%,53.0*
O=C(NCc1ccccc1Cl)c1ccc(CS(=O)Cc2ccc(Cl)cc2)o1 (stereo not drawn),5.3%,-3.1%,-2.2,?,nt,-6.9
CC(=O)c1csc(Nc2ccccc2Cl)n1,-22.2%,-2.9%,33.3*,-9.6%,-4.6%,68.2*
OB(O)c1cc2ccccc2s1,nt,nt,nt,nt,4.6%,nt
CC1(C)Cc2nc3oc4c(=S)nc[nH]c4c3cc2CO1,8.7%,?,24.4,-1.9%,11.2µM*,27.1
Cc1nc2ccn(Cc3cccnc3)c(=O)c2cc1C(=O)NCc1ccccc1,nt,3.9%,nt,-2.5%,nt,nt
O=C(Nc1ccccc1[N+](=O)[O-])C1COc2ccccc2O1 (stereo not drawn),-7.2%,-1.5%,27.3*,-2.4%,6.8%,38.0*
CC(=O)c1ccc(NC(=O)Cn2cc(S(=O)(=O)Cc3cccc(Cl)c3)c3ccccc32)cc1,nt,-10.0%[15.4 µM],nt,0.3%,nt,nt
Cc1cccc(C2=N[C@@H](CC(C)C)CO2)c1,nt,nt,33.5*,nt,-6.1%[136 µM],+
O=C(Cn1c(=O)n(-c2ccc(Cl)cc2)c(=O)c2sc3ccccc3c21)NC1CCCC1,nt,3.5%,nt,5.9%,nt,nt
CCCCCN(C(=O)CCC(=O)OC(C)C(=O)Nc1cccc(C#N)c1)c1c(N)n(CCCC)c(=O)[nH]c1=O (stereo not drawn),nt,4.1%,nt,-0.5%,nt,nt
CC(=O)Nc1ccc(C(=O)Nc2ccc3c(c2)OCO3)cc1,-4.8%,-7.1%,17.7*,2.6%,-6.9%,57.0*
O=[N+]([O-])c1ccc(C(O)CNC(=S)Nc2ccccc2)cc1 (stereo not drawn),0.6%,3.0%,1.6,8.9%,-0.3%,-9.3
CC(=O)c1cccc(OCc2cc(C(=O)N(C)Cc3ccc(C)o3)no2)c1,5.0%,?,22.1*,?,-8.3%,79.4*
O=C(COc1ccc2c(c1)OCO2)Nc1ccc(Cl)cn1,-2.1%,-10.4%,50.6*,10.6%,-1.6%,69.2*
O=C(CSc1nnc(CNC(=O)c2ccco2)o1)c1ccccc1,4.5%,-0.3%,-3.1,4.9%,0.4%,31.3
O=c1cc(-c2ccccc2)n2c(SCc3ccccc3Cl)nnc2[nH]1,nt,3.1%,nt,-1.4%,nt,nt

# From PubChem
